Measured values published in PubChem BioAssay AID1159580 (chemical genetic matrix, 2015).
Several values for one entry are separate records, joined by “and”; a condition that tells them apart may be missing. Identical values can stand only once. Among all 5,500 compounds or so, about 2,000 (36%) were called active. Inconclusive results (about 18%) are left out. No stated cut-off is given here; in the data, active means normalized growth mostly below about 0.91 (no sharp cut-off); inconclusive means no clear call, values can overlap the other calls; inactive means mostly above about 0.92. Some of the results follow.

Test: chemical genetic growth profiling, strain panel (AID 1159580);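 further: tested at 20 µM; growth read once vehicle control cultures reached saturation at 30 °C; 1 = growth at the plate median or of vehicle wells; lower values mean less growth of the strain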
Settings: growth OD
[1] = S. cerevisiae deletion strains, locus YDL101C, strain DUN1, hits give low values
[2] = S. cerevisiae deletion strains, locus YHR030C, strain SLT2, hits give low values
[3] = S. cerevisiae deletion strains, locus YHR079C, strain IRE1, hits give low values
[4] = S. cerevisiae deletion strains, locus YJL095W, strain BCK1, hits give low values
[5] = S. cerevisiae deletion strains, locus YJR066W, strain TOR1, hits give low values
[6] = S. cerevisiae deletion strains, locus YLR113W, strain HOG1, hits give low values
[7] = S. cerevisiae deletion strains, locus YNL183C, strain NPR1, hits give low values
[8] = S. cerevisiae deletion strains, locus YOR061W, strain CKA2, hits give low values
[9] = S. cerevisiae deletion strains, locus YOR231W, strain MKK1, hits give low values
[10] = S. cerevisiae deletion strains, locus YPL256C, strain CLN2, hits give low values

Measured: normalized growth

CC[C@H]1CN2CCC1C[C@@H]2[C@@H](O)c1ccnc2ccc(OC)cc12 (stereo partly drawn)
inactive: S. cerevisiae deletion strains, locus YAL013W, strain DEP1, hits give low values 0.997 | S. cerevisiae deletion strains, locus YBR021W, strain FUR4, hits give low values 0.996 | S. cerevisiae deletion strains, locus YBR229C, strain ROT2, hits give low values 0.992 | S. cerevisiae deletion strains, locus YCL029C, strain bik1, hits give low values 1.01 | S. cerevisiae deletion strains, locus YDL035C, strain GPR1, hits give low values 0.995 | S. cerevisiae deletion strains, locus YDL074C, strain BRE1, hits give low values 1.01 | [1] 0.995 | S. cerevisiae deletion strains, locus YDL134C, strain PPH21, hits give low values 1.01 | S. cerevisiae deletion strains, locus YDL185W, strain tfp1, hits give low values 1.01 | S. cerevisiae deletion strains, locus YDL192W, strain arf1, hits give low values 1.01 | S. cerevisiae deletion strains, locus YDR101C, strain arx1, hits give low values 1 | S. cerevisiae deletion strains, locus YDR150W, strain NUM1, hits give low values 1.01 | S. cerevisiae deletion strains, locus YDR162C, strain NBP2, hits give low values 1 | S. cerevisiae deletion strains, locus YDR318W, strain mcm21, hits give low values 1.02 | S. cerevisiae deletion strains, locus YDR388W, hits give low values 1.01 | S. cerevisiae deletion strains, locus YDR502C, strain sam2, hits give low values 1.04 | S. cerevisiae deletion strains, locus YEL061C, strain CIN8, hits give low values 1.01 | S. cerevisiae deletion strains, locus YER110C, hits give low values 1.01 | S. cerevisiae deletion strains, locus YER155C, strain BEM2, hits give low values 1.01 | S. cerevisiae deletion strains, locus YER167W, strain BCK2, hits give low values 1 | S. cerevisiae deletion strains, locus YGL078C, strain dbp3, hits give low values 1.01 | S. cerevisiae deletion strains, locus YGL086W, strain mad1, hits give low values 1 | S. cerevisiae deletion strains, locus YGL248W, strain PDE1, hits give low values 0.997 | S. cerevisiae deletion strains, locus YGR078C, strain PAC10, hits give low values 1 | S. cerevisiae deletion strains, locus YGR135W, strain pre9, hits give low values 1.01 | S. cerevisiae deletion strains, locus YGR229C, strain SMI1, hits give low values 0.977 | S. cerevisiae deletion strains, locus YGR252W, strain gcn5, hits give low values 0.994 | [2] 1.01 and 1.04 | S. cerevisiae deletion strains, locus YHR079C, strain IRE1 (second series), hits give low values 1.01 | [3] 1.02 | S. cerevisiae deletion strains, locus YHR094C, strain hxt1, hits give low values 1.01 | S. cerevisiae deletion strains, locus YHR129C, strain ARP1, hits give low values 1.01 | S. cerevisiae deletion strains, locus YHR200W, strain rpn10, hits give low values 1.02 | S. cerevisiae deletion strains, locus YIL066C, strain RNR3, hits give low values 1 | S. cerevisiae deletion strains, locus YIL073C, strain SPO22, hits give low values 1.03 | S. cerevisiae deletion strains, locus YIL125W, strain kgd1, hits give low values 1 | S. cerevisiae deletion strains, locus YIR030C, strain dcg1, hits give low values 1.01 | [4] 1.01 and 1.02 | S. cerevisiae deletion strains, locus YJL134W, strain LCB3, hits give low values 0.997 | S. cerevisiae deletion strains, locus YJL168C, strain set2, hits give low values 1.01 | S. cerevisiae deletion strains, locus YJL187C, strain SWE1 (second series), hits give low values 0.999 | S. cerevisiae deletion strains, locus YJR043C, strain POL32, hits give low values 1.01 | [5] 0.956 | S. cerevisiae deletion strains, locus YJR075W, strain HOC1, hits give low values 1 | S. cerevisiae deletion strains, locus YKL009W, strain mrt4, hits give low values 1.08 | S. cerevisiae deletion strains, locus YKL068W, hits give low values 1.01 | S. cerevisiae deletion strains, locus YKL085W, strain MDH1 (second series), hits give low values 1.03 | S. cerevisiae deletion strains, locus YKL085W, strain MDH1, hits give low values 1.03 | S. cerevisiae deletion strains, locus YKL190W, strain CNB1, hits give low values 1.01 | S. cerevisiae deletion strains, locus YKR001C, strain vps1, hits give low values 1.02 | S. cerevisiae deletion strains, locus YLR039C, strain RIC1, hits give low values 1.01 | S. cerevisiae deletion strains, locus YLR058C, strain SHM2, hits give low values 1 | S. cerevisiae deletion strains, locus YLR102C, strain apc9, hits give low values 1.01 | [6] 1.02 | S. cerevisiae deletion strains, locus YLR262C, strain YPT6, hits give low values 0.988 | S. cerevisiae deletion strains, locus YLR268W, strain sec22, hits give low values 1.02 | S. cerevisiae deletion strains, locus YLR330W, strain CHS5, hits give low values 1 | S. cerevisiae deletion strains, locus YLR342W, strain FKS1 (second series), hits give low values 0.983 | S. cerevisiae deletion strains, locus YLR371W, strain rom2, hits give low values 1.01 | S. cerevisiae deletion strains, locus YLR418C, strain cdc73, hits give low values 1.01 | S. cerevisiae deletion strains, locus YML016C, strain PPZ1, hits give low values 1 | S. cerevisiae deletion strains, locus YML032C, strain rad52, hits give low values 1.01 | S. cerevisiae deletion strains, locus YML124C, strain tub3, hits give low values 1.01 | S. cerevisiae deletion strains, locus YMR078C, strain ctf18, hits give low values 1.03 | S. cerevisiae deletion strains, locus YMR223W, strain ubp8, hits give low values 0.996 | S. cerevisiae deletion strains, locus YMR263W, strain SAP30, hits give low values 1.02 | S. cerevisiae deletion strains, locus YMR307W, strain GAS1, hits give low values 0.95 | S. cerevisiae deletion strains, locus YNL067W, strain RPL9B, hits give low values 1.01 | S. cerevisiae deletion strains, locus YNL128W, strain TEP1, hits give low values 1.01 | S. cerevisiae deletion strains, locus YNL153C, strain GIM3, hits give low values 1 | [7] 0.942 | S. cerevisiae deletion strains, locus YNL233W, strain BNI4, hits give low values 1 | S. cerevisiae deletion strains, locus YNL250W, strain rad50, hits give low values 1.01 | S. cerevisiae deletion strains, locus YNL271C, strain bni1, hits give low values 1.01 | S. cerevisiae deletion strains, locus YNL298W, strain CLA4, hits give low values 1.01 | S. cerevisiae deletion strains, locus YNL307C, strain MCK1, hits give low values 1.01 | S. cerevisiae deletion strains, locus YNL322C, strain KRE1, hits give low values 1 | S. cerevisiae deletion strains, locus YNR052C, strain pop2, hits give low values 1.02 | S. cerevisiae deletion strains, locus YOL006C, strain TOP1, hits give low values 1.02 | S. cerevisiae deletion strains, locus YOL012C, strain htz1 0.815 | S. cerevisiae deletion strains, locus YOL147C, strain pex11, hits give low values 1.01 | [8] 1.01 | S. cerevisiae deletion strains, locus YOR069W, strain VPS5, hits give low values 0.998 | S. cerevisiae deletion strains, locus YOR136W, strain idh2, hits give low values 1.02 | S. cerevisiae deletion strains, locus YOR144C, strain elg1, hits give low values 1.01 | S. cerevisiae deletion strains, locus YOR184W, strain ser1, hits give low values 1.01 | [9] 1.03 | S. cerevisiae deletion strains, locus YOR316C, strain cot1, hits give low values 1.01 | S. cerevisiae deletion strains, locus YPL055C, strain LGE1, hits give low values 0.993 | S. cerevisiae deletion strains, locus YPL241C, strain CIN2, hits give low values 0.997 | [10] 1.02 | S. cerevisiae deletion strains, locus YPR119W, strain clb2, hits give low values 1.01 | S. cerevisiae deletion strains, locus YPR141C, strain kar3, hits give low values 1.01 | S. cerevisiae deletion strains, locus YPR163C, strain tif3, hits give low values 1.02 | S. cerevisiae deletion strains, locus YPR167C, strain met16, hits give low values 1.01 | S. cerevisiae deletion strains, strain wtn01, hits give low values 1.03 | S. cerevisiae strains, strain wild type, hits give low values 0.999

O=c1cc(CSc2ccc(Cl)cc2)c2ccc(O)cc2o1
active: S. cerevisiae deletion strains, locus YDR477W, strain SNF1, hits give low values 0.674 | S. cerevisiae deletion strains, locus YER123W, strain YCK3, hits give low values 0.565 | S. cerevisiae deletion strains, locus YER133W, strain GLC7, hits give low values 0.572 | S. cerevisiae deletion strains, locus YGR040W, strain KSS1, hits give low values 0.631 | S. cerevisiae deletion strains, locus YGR052W, strain FMP48, hits give low values 0.436 | [2] 0.452 | [3] 0.405 | S. cerevisiae deletion strains, locus YHR082C, strain KSP1, hits give low values 0.472 | [4] 0.432 | S. cerevisiae deletion strains, locus YKL048C, strain ELM1, hits give low values 0.656 | S. cerevisiae deletion strains, locus YKL067W, strain YNK1, hits give low values 0.732 | S. cerevisiae deletion strains, locus YKL101W, strain HSL1, hits give low values 0.682 | S. cerevisiae deletion strains, locus YKL203C, strain TOR2, hits give low values 0.66 | [6] 0.265 | S. cerevisiae deletion strains, locus YLR403W, strain SFP1, hits give low values 0.639 | S. cerevisiae deletion strains, locus YML070W, strain DAK1, hits give low values 0.666 | [7] 0.434 | S. cerevisiae deletion strains, locus YOR119C, strain RIO1, hits give low values 0.654 | [9] 0.444 | S. cerevisiae deletion strains, locus YPL031C, strain PHO85, hits give low values 0.497 | S. cerevisiae deletion strains, locus YPL153C, strain RAD53, hits give low values 0.442 | S. cerevisiae deletion strains, locus YPL204W, strain HRR25, hits give low values 0.574 | [10] 0.41
inactive: S. cerevisiae deletion strains, locus YAR019C, strain CDC15, hits give low values 0.937 | S. cerevisiae deletion strains, locus YBL105C, strain PKC1, hits give low values 0.963 | S. cerevisiae deletion strains, locus YBR135W, strain CKS1, hits give low values 0.944 | S. cerevisiae deletion strains, locus YBR136W, strain MEC1, hits give low values 0.949 | S. cerevisiae deletion strains, locus YBR160W, strain CDC28, hits give low values 0.96 | S. cerevisiae deletion strains, locus YDL017W, strain CDC7, hits give low values 0.964 | S. cerevisiae deletion strains, locus YDL028C, strain MPS1, hits give low values 0.956 | [1] 0.974 | S. cerevisiae deletion strains, locus YDL108W, strain KIN28, hits give low values 0.955 | S. cerevisiae deletion strains, locus YDL132W, strain cdc53, hits give low values 0.944 | S. cerevisiae deletion strains, locus YDL214C, strain PRR2, hits give low values 0.738 | S. cerevisiae deletion strains, locus YDR052C, strain DBF4, hits give low values 0.962 | S. cerevisiae deletion strains, locus YDR054C, strain cdc34, hits give low values 0.937 | S. cerevisiae deletion strains, locus YDR226W, strain ADK1, hits give low values 0.959 | S. cerevisiae deletion strains, locus YFL009W, strain cdc4, hits give low values 0.935 | S. cerevisiae deletion strains, locus YFL029C, strain CAK1, hits give low values 0.943 | S. cerevisiae deletion strains, locus YFR003C, strain YPI1, hits give low values 0.959 | S. cerevisiae deletion strains, locus YFR019W, strain FAB1, hits give low values 0.826 | S. cerevisiae deletion strains, locus YFR028C, strain CDC14, hits give low values 0.954 | S. cerevisiae deletion strains, locus YGR092W, strain DBF2, hits give low values 0.63 | S. cerevisiae deletion strains, locus YHR205W, strain SCH9, hits give low values 0.759 | S. cerevisiae deletion strains, locus YIL147C, strain SLN1, hits give low values 0.95 | S. cerevisiae deletion strains, locus YJL128C, strain PBS2, hits give low values 0.92 | S. cerevisiae deletion strains, locus YJL157C, strain FAR1, hits give low values 0.737 | S. cerevisiae deletion strains, locus YJR016C, strain ILV3, hits give low values 0.945 | S. cerevisiae deletion strains, locus YJR066W, strain TOR1 (second series), hits give low values 0.738 | [5] 0.534 | S. cerevisiae deletion strains, locus YKL193C, strain SDS22, hits give low values 0.947 | S. cerevisiae deletion strains, locus YLR133W, strain CKI1, hits give low values 0.747 | S. cerevisiae deletion strains, locus YMR001C, strain CDC5, hits give low values 0.944 | S. cerevisiae deletion strains, locus YMR205C, strain PFK2 (second series), hits give low values 0.748 | S. cerevisiae deletion strains, locus YMR277W, strain FCP1, hits give low values 0.928 | S. cerevisiae deletion strains, locus YNL006W, strain LST8, hits give low values 0.958 | S. cerevisiae deletion strains, locus YNL020C, strain ARK1, hits give low values 0.719 | S. cerevisiae deletion strains, locus YNL161W, strain CBK1, hits give low values 0.947 | S. cerevisiae deletion strains, locus YNL207W, strain RIO2, hits give low values 0.946 | S. cerevisiae deletion strains, locus YNL222W, strain SSU72, hits give low values 0.944 | S. cerevisiae deletion strains, locus YNL307C, strain MCK1 (second series), hits give low values 0.686 | S. cerevisiae deletion strains, locus YOL078W, strain AVO1, hits give low values 0.939 | S. cerevisiae deletion strains, locus YOL136C, strain PFK27, hits give low values 0.748 | [8] 0.712 | S. cerevisiae deletion strains, locus YOR329C, strain SCD5, hits give low values 0.955 | S. cerevisiae deletion strains, locus YPL209C, strain IPL1, hits give low values 0.955 | S. cerevisiae deletion strains, locus YPR025C, strain CCL1, hits give low values 0.952 | S. cerevisiae deletion strains, locus YPR106W, strain ISR1, hits give low values 0.952 | S. cerevisiae deletion strains, locus YPR111W, strain DBF20, hits give low values 0.951 | S. cerevisiae deletion strains, strain NNK1, hits give low values 0.948 | S. cerevisiae deletion strains, strain TSCII, hits give low values 0.934
